Laboratory results reported in PubChem BioAssay.
Values without a mark were called inactive. Activity calls are given as the source filed them.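 How the source made its calls: active means z-score of at least 1.8 in each of two replicates, scored against plate mean and spread of sample wells; inactive means the rest.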

assay: viability rescue of complex I mutant cybrids, primary screen, cell-based, galactose medium, ATP luminescence (AID 1645843); conditions: complex I mutant cybrid cells, 72 h, hits give high values;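 further: positive z means more ATP and so rescue of galactose-driven cybrid death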

Row | SMILES | z-score
1 | O=C(c1ccc(OC2(C(=O)O)CCSCC2)cc1)N1CCOCC1 | -0.515
2 | CC(CCN1CCC(n2cc(CCO)nn2)CC1)CC(C)(C)C (stereo not given) | -0.485
3 | CN1CCN(Cc2cnc3ccccc3c2)CC1CCO (stereo not given) | 0
4 | CCOC(=O)c1cc(C)nc(N2CCCC(c3nc(C(C)C)no3)C2)n1 (stereo not given) | -0.54
5 | Cc1cccc2c(C(=O)N3CCN(C)C(=O)C3C)cc(-c3cnc(N)nc3)nc12 (stereo not given) | 2.6
6 | C1=CCC(CN2CCC(N3CCCC3)CC2)CC1 (stereo not given) | -0.58
7 | O=C(C1CCCCCC1)N1CCC(Cn2cc(CCO)nn2)CC1 | -0.51
8 | Cc1nc2cc(C(=O)N3CCN(C)C(=O)C3)ccc2s1 | -0.24
9 | CC(C)c1nc(Cn2cnc3ccsc3c2=O)cs1 | -0.55
10 | O=C(Nc1cccc(-c2cncnc2)c1)c1ccc2c(c1)OCO2 | -0.62
11 | Cn1ncc(NC(=O)Cn2ccc(-c3ccccc3C(F)(F)F)n2)n1 | 1.12
12 | CC(C)C1C(=O)N(C)CCN1C(=O)C1(C)CC1 (stereo not given) | -0.54
13 | Cc1cccc2c(C(=O)N(C)C(C)C)cc(-c3cnc(C(C)(C)C)nc3)nc12 | 2.35 (active)
14 | O=C(CCn1cnnn1)N1CCc2[nH]nc(-c3ccc4c(c3)OCO4)c2C1 | 0.465
15 | CC1Cc2cc(C(=O)N3CCC(Cn4cc(C5CC5)nn4)CC3)ccc2O1 (stereo not given) | -0.53
16 | CC(C)Oc1cccc(C(=O)N2CCC(n3cc(C(C)(C)O)nn3)CC2)c1 | -0.52
17 | Cc1ccc(-c2ccn(CC(=O)Nc3nn(C)c4ccccc34)n2)s1 | 2.7 (active)
18 | Cc1cccc(-n2cc(-c3ccn(CC(=O)Nc4ccnn4C)n3)cn2)c1 | 1.22
19 | CCC(=O)N(CC)c1cc(C)ccc1OC1(C(=O)O)CCSCC1 | -0.47
20 | CC(C)n1cc(-c2cc(C(=O)N3CCC(C)(C)C3)c3ccc(F)cc3n2)cn1 | 0.14

Row | SMILES | z-score
21 | Cc1cc(Cl)cc2c(=O)n(C(C)Cn3cccn3)cnc12 (stereo not given) | -0.45
22 | OCCCCCNc1nccc(-c2cnn(-c3ccc(F)cc3)c2)n1 | -0.895
23 | CCC1CN(C(=O)c2cc(-c3cnn(C)c3)nc3c(C)c(C)ccc23)CCO1 (stereo not given) | 3.04 (active)
24 | CC[C@H](C)[C@H](N)C(=O)N1CCC(Cn2cc(-c3ccc(F)cc3)nn2)CC1 | -0.33
25 | CCOC(=O)c1ccc(N2CCC(c3ccc(F)cc3)C2)nc1 (stereo not given) | 0.975
26 | CCCCC(CC)CN1CCC(n2cc(CNC)nn2)CC1 (stereo not given) | 1
27 | Cc1nn(C)c(C)c1-c1ccnc(NCCc2nc(-c3ccccn3)no2)n1 | -0.395
28 | COc1ccc2c(c1)CC(c1nc(Cc3cccs3)no1)CO2 (stereo not given) | -0.1
29 | O=C(CN1CCOC1=O)NCCc1cccc(F)c1 | -0.505
30 | Cc1csc2c(=O)n(Cc3ccc(Cl)s3)cnc12 | -0.505
31 | COc1ccc(F)cc1-c1cnn(CC(=O)Nc2cc(C)nn2C)c1 | 0.085
32 | COc1c(F)cc(C(=O)N2CCNC(=O)C2Cc2ccccc2)cc1F (stereo not given) | -0.455
33 | Cc1cc(NC(=O)Cn2c(C)nc(Cl)c2Cl)n(C2CCCCC2)n1 | -0.41
34 | CC(CCCC(C)(C)O)NC/C=C/c1ccc(F)cc1 (stereo not given) | -0.51
35 | CC(CCCC(C)(C)O)CCN1CCC(N(C)CCO)CC1 (stereo not given) | -0.505
36 | CCN1CCC(N2CCCC(CN3CCCC3)C2)CC1 (stereo not given) | -0.48
37 | Cc1ccn2cc(Cn3cnc4ccc(F)cc4c3=O)nc2c1 | 0.645
38 | Cc1nsc(NC(=O)NCCC2CCCCCC2)n1 | -1.07
39 | CC(C)CN(C)Cc1cn(C2CCN(C3CCCCCC3)CC2)nn1 | -0.485
40 | Cc1cccc2c(C(=O)N(C)C(C)C)cc(-c3cnc(-c4cccnc4)nc3)nc12 | -0.13
